Assay results: PubChem BioAssay (NCATS)
Results filed as inconclusive are left out. Activity calls are given as the source filed them. Calls follow the shape of the dose curve; as a rule, active = well fitted cell-killing curve with a large enough effect; inconclusive = small, poorly fitted or top-dose-only effect, or effect the other way; inactive = no such curve, though single readings can be large or run the other way.

assay: qHTS of pediatric cancer cell lines to identify multiple opportunities for drug repurposing: Confirmatory screen for RD cells (AID 1347124); settings: RD rhabdomyosarcoma cell viability; series mostly up to 45.9 µM;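 also: cells exposed to compound for 48 h before viability readout; nearly all actives have a fitted effect of over 65% in size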
Description: Drug repurposing or repositioning has been offered as a strategy for drug development in oncology programs. This approach has special potential for childhood cancers and other rare or orphan diseases, where the expected return on new drug development has been a disincentive to pharmaceuticals.
In this project we exploit the poly-pharmacology of drugs to discover new indications via phenotypic screening of a panel of 19 well-characterized cell lines derived from solid tumors seen in children and adolescents. The goal is to identify approved drugs with previously unrecognized anticancer properties that has the potential to reveal new mechanisms and biological processes involved in carcinogenesis or drug resistance. We employed a titration-based paradigm (quantitative high-throughput screening or qHTS), where all compounds were tested at multiple concentrations for their effect on cell viability. Concentration-response curves (CRCs) were derived directly from the primary screen, and both potency and efficacy values were used to identify compounds with robust bioactivity profiles. We screened the NIH Chemical Genomics Center (NCGC) Pharmaceutical Collection (NPC) and Mechanism Interrogation Plate (MIPE) small molecule collections of approved and investigational compounds against these cell lines; and measured metabolically active cells after 48 hours of compound treatment as a proxy for cell viability.
Assay Submitter: Nathalia J. Martinez, National Center for Advancing Translational Sciences, National Institutes of Health, Rockville, MD, USA; email: natalia.martinez@nih.gov
[1] Shen, M et al. Quantitative high-throughput phenotypic screening of pediatric cancer cell lines identifies multiple opportunities for drug repurposing. Oncotarget 2017 Dec 19;9(4):4758-4772. PMID 29435139.
The cells were obtained from University of North Carolina (UNC), Pediatric Preclinical Testing Program (PPT), and Coriell Institute (CI).
qHTS cell viability assay:
Cells were assayed in growth media at a density of 500-1,000 cells/well. Five microliters of cells were dispensed into 1,536-well, white, solid-bottom, TC-treated plates (Greiner Bio One) using a multidrop dispenser and incubated at 37 degrees C, 5% CO2, under a humidified atmosphere for 5 hours. Twenty-three nanoliters of compounds and controls (neutral control DMSO or positive control bortezomib at final concentration of 2.3 µM) were subsequently transferred by Kalypsys pintool. For primary screens, the MIPE collection was tested at 11-point dilutions (final concentrations range from 0.78 nM to 46 µM) and the NPC collection at 8-point dilutions (final concentrations range from 0.59 nM to 46 µM). Compounds tested in follow-up screens were assayed at 11-point dilutions. Cells were incubated for 48 hours, followed by addition of 3 µL of CellTiter-Glo (Promega). After a 15 min incubation at room temperature, samples were analyzed for luminescence intensity using a ViewLux High-throughput CCD imager equipped with clear filters.
Potency is read from the fitted curve at half-maximal effect.

Compound	Potency
CC(C)(C)c1cnc(CSc2cnc(NC(=O)C3CCNCC3)s2)o1	0.585 µM (active)
Nc1ccccc1NC(=O)c1ccc(CNc2nccc(-c3cccnc3)n2)cc1	1.65 µM (active)
CN(C)Cc1c(C(=O)NCCOc2ccc(C(=O)NO)cc2)oc2ccccc12	1.65 µM (active)
COc1ccc(OC)c(-c2nnc3ccc(-c4ccc(OC)c(O[C@@H]5CCOC5)c4)nn23)c1	11.7 µM (active)
Nc1ccccc1NC(=O)c1ccc(CNC(=O)OCc2cccnc2)cc1	13.5 µM (active)
COc1ccc(F)c(F)c1C(=O)c1cnc(NC2CCN(S(C)(=O)=O)CC2)nc1N	0.827 µM (active)
C=CCn1c(=O)c2cnc(Nc3ccc(N4CCN(C)CC4)cc3)nc2n1-c1cccc(C(C)(C)O)n1	0.737 µM (active)
CC1(C)OC2=C(C(=O)c3ccccc3C2=O)[C@H](NCc2ccccc2)[C@H]1O	8.27 µM (active)
O=C(Nc1ncc(-c2cc(C(F)F)nn2-c2c(Cl)cccc2Cl)s1)C1CC1	0.827 µM (active)
CN1CCN(Cc2ccc(NC(=O)Nc3ccc(Oc4cc(NC(=O)C5CC5)ncn4)cc3)cc2C(F)(F)F)CC1	0.414 µM (active)
CC(C)(C)NC(=O)[C@H]1CN(Cc2cccnc2)CCN1C[C@@H](O)C[C@@H](Cc1ccccc1)C(=O)N[C@H]1c2ccccc2C[C@H]1O	inactive
O=c1[nH]nc(Sc2ncc([N+](=O)[O-])s2)n1-c1ccc2c(c1)OCCO2	9.27 µM (active)
Nc1cc(C(F)(F)F)c(-c2cc(N3CCOCC3)nc(N3CCOCC3)n2)cn1	5.85 µM (active)
CCn1cc(-c2ccnc3[nH]c(-c4cccc(CN(C)C)c4)cc23)c(-c2ccc(NC(=O)N(C)C)cc2)n1	1.04 µM (active)
CC[C@@H]1C(=O)N(C)c2cnc(Nc3ccc(C(=O)NC4CCC(N5CCN(CC6CC6)CC5)CC4)cc3OC)nc2N1C(C)C (stereo not given in full)	inactive
Cc1c(C)n(Cc2ccc(-c3ccccc3C(=O)O)cc2)c2ccc(C(=O)N[C@@H](C)c3ccc([N+](=O)[O-])cc3)cc12	inactive
Cc1cc(Nc2cc(NC(=O)c3c(Cl)cccc3Cl)ccn2)nc(N)n1	inactive
COCCn1c2c([n+](Cc3cnccn3)c1C)C(=O)c1ccccc1C2=O	0.0261 µM (active)
COc1cccc(-c2ccc(NC(=O)C3=C(C(=O)O)CCC3)c(F)c2)c1	1.17 µM (active)
COc1ccc(-n2nc(C(N)=O)c3c2C(=O)N(c2ccc(N4CCCCC4=O)cc2)CC3)cc1	1.31 µM (active)

Compound	Potency
CCC1=C[C@@H]2CN(C1)Cc1c([nH]c3ccccc13)[C@@](C(=O)OC)(c1cc3c(cc1OC)N(C)[C@@H]1[C@@](O)(C(=O)OC)[C@H](OC(C)=O)[C@]4(CC)C=CCN5CC[C@]31[C@@H]54)C2	0.369 µM (active)
CN1CC[C@@H](c2c(O)cc(O)c3c(=O)cc(-c4ccccc4Cl)oc23)[C@@H](O)C1	0.737 µM (active)
COc1cccc2nc(-c3cccs3)nc(NN3C(=O)C=C(C)C3=O)c12	5.22 µM (active)
COc1cc2c(Oc3ccc(NC(=O)C4(C(=O)Nc5ccc(F)cc5)CC4)cc3F)ccnc2cc1OCCCN1CCOCC1	10.4 µM (active)
Cc1c(Cn2c(C)nc3c(C(=O)O)cc(N4CCOCC4)cc32)cccc1C(F)(F)F	inactive
CC(NCc1ccc2c(c1)nc(NC(=O)c1ccc(-c3cn[nH]c3)s1)n2CC(C)(C)O)C(C)(C)C (stereo not given)	0.928 µM (active)
CCCCc1nc2cc(C=CC(=O)NO)ccc2n1CCN(CC)CC	2.33 µM (active)
CCN1CCN(Cc2ccc(-c3cc4c(N[C@H](C)c5ccccc5)ncnc4[nH]3)cc2)CC1	21.4 µM (active)
Cc1nc2cnc3ccc(C#Cc4cccnc4)cc3c2n1-c1ccc(C(C)(C)C#N)cc1	12 µM (active)
CNC(=O)c1ccccc1Nc1nc(Nc2ccc(N3CCOCC3)cc2OC)ncc1Cl	0.827 µM (active)
O=C(C=Cc1cccnc1)NCCCCC1CCN(C(=O)c2ccccc2)CC1	inactive
CC(=O)OCC(=O)[C@@]1(O)[C@H](C)C[C@H]2[C@@H]3C=C(C)C4=Cc5c(cnn5-c5ccccc5)C[C@]4(C)[C@@H]3[C@@H](O)C[C@@]21C	9.27 µM (active)
CC[C@H]1CN2CCc3cc(OC)c(OC)cc3[C@H]2C[C@@H]1C[C@@H]1NCCc2cc(OC)c(OC)cc21	0.369 µM (active)
COc1cc2nccc(Oc3ccc(NC(=O)C4(C(=O)Nc5ccc(F)cc5)CC4)cc3)c2cc1OC	inactive
CC(C)c1cc(C(=O)N2Cc3ccc(CN4CCN(C)CC4)cc3C2)c(O)cc1O	0.522 µM (active)
COc1cc2c(NC3CCN(C(C)C)CC3)nc(C3CCCCC3)nc2cc1OCCCN1CCCC1	26.1 µM (active)
Cc1cnc(-c2cnc(NCCNc3ccc(C#N)cn3)nc2-c2ccc(Cl)cc2Cl)[nH]1	inactive
CC(C)(C)OC(=O)Nc1ccc(-c2cc(C(=O)NCCCCCCC(=O)NO)no2)cc1	5.22 µM (active)
CC=CC1=C(C(=O)O)N2C(=O)[C@H](NC(=O)[C@H](N)c3ccc(O)cc3)[C@@H]2SC1	inactive
COC(=O)[C@]12CCC(C)(C)C[C@@H]1[C@@H]1C(=O)C=C3[C@@]4(C)C=C(C#N)C(=O)C(C)(C)[C@@H]4CC[C@@]3(C)[C@]1(C)CC2	1.65 µM (active)
